Among the test systems are HCT-15 colon; HT29 colon; SNB-75 CNS; SNB-19 CNS; U251 CNS; PC-3 prostate; SK-MEL-5 melanoma; UACC-62 melanoma; LOX IMVI melanoma; SK-MEL-28 melanoma; SK-MEL-2 melanoma; EKVX NSCLC; SN12C renal; UO-31 renal; TK-10 renal; ACHN renal; CAKI-1 renal; A498 renal; CCRF-CEM leukemia; MOLT-4 leukemia.
Assay in all cases: NCI-60 one-dose screen, 48 h (100 = growth as untreated, 0 = no growth, -100 = all killed)
Common to all, as to conditions: 10 µM unless noted

The panel holds about 83,000 compounds, 20% with a hit somewhere; the sample as a whole holds those more often.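 Cell lines were cultured in 96-well plates, exposed to a single compound concentration, and assessed for percent growth 48 hours later.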 A number with no mark means an inactive call. Active and inactive are the calls of the source. How the source made its calls: active means growth percent below 10; inactive means the rest.

With `O=c1[nH]c(Sc2sc3ccc(Cl)cc3c2CBr)nc(=S)[nH]1`, the growth in the test with HCT-15 colon was 21.2%; in the test with HT29 colon, 91.4%; with SNB-75 CNS it was 54%; in the test on SNB-19 CNS, 60.7%; with U251 CNS it was 38.7%; with PC-3 prostate it was 26.4%. In addition, the growth is 35.1% in the test with SK-MEL-5 melanoma; 1.82% (active) in the test on UACC-62 melanoma; 25.9% in the test with LOX IMVI melanoma; 28.4% with SK-MEL-28 melanoma; 7.23% (active) in the test with SK-MEL-2 melanoma; 40.2% with EKVX NSCLC. For the same molecule, the growth with SN12C renal was 41.8%; with UO-31 renal, 19.9%; with TK-10 renal, 46.2%; in the test with ACHN renal, 26.7%; in the test on CAKI-1 renal it was 13.7%; in the test on A498 renal it was 5.73% (active). Also, the growth in the test on CCRF-CEM leukemia is 18%; in the test with MOLT-4 leukemia, 17.5%.
For `CS(=O)(=O)Nc1cc(-c2ccc3ncc(C#N)c(NCc4ccccc4)c3c2)cnc1Cl`, the growth in the test on HCT-15 colon is 8.19% (active); in the test with HT29 colon, 6.89% (active); in the test on SNB-75 CNS, -36.7% (active); in the test with SNB-19 CNS, 7.25% (active); with U251 CNS, 11.1%; with PC-3 prostate it was -7.11% (active). For the same molecule, the growth in the test with SK-MEL-5 melanoma was -95.3% (active); in the test on UACC-62 melanoma it was -28% (active); in the test with LOX IMVI melanoma it was -32.6% (active); in the test with SK-MEL-28 melanoma, -7.57% (active); with SK-MEL-2 melanoma, -42.2% (active); in the test with EKVX NSCLC it was -20.1% (active). Also, the growth in the test on SN12C renal was 7.64% (active); in the test with UO-31 renal, 1.63% (active); in the test on TK-10 renal it was -25.2% (active); in the test on ACHN renal, 5.99% (active); in the test with CAKI-1 renal it was -27.7% (active); with A498 renal it was -57.2% (active). The growth in the test on MOLT-4 leukemia was -25.6% (active).
Regarding `O=C(O)c1ccc(-n2cc(CNc3cccc(Cl)c3)c(-c3ccc(F)cc3)n2)cc1`, the growth in the test with HCT-15 colon was 80.7%; in the test with HT29 colon, 111%; in the test with SNB-75 CNS, 120%; with SNB-19 CNS it was 99.3%; in the test on U251 CNS, 101%; in the test with PC-3 prostate, 94%. The growth in the test on SK-MEL-5 melanoma is 91.7%; in the test on UACC-62 melanoma, 74.3%; in the test on LOX IMVI melanoma it was 74.2%; in the test on SK-MEL-28 melanoma it was 101%; in the test with SK-MEL-2 melanoma it was 96.1%; with EKVX NSCLC, 90.5%. Further, the growth in the test on SN12C renal is 98.5%; in the test on UO-31 renal, 94.4%; in the test with TK-10 renal it was 127%; in the test on ACHN renal, 89.6%; in the test with CAKI-1 renal it was 89.9%; in the test on A498 renal, 72.5%. Also, the growth in the test with CCRF-CEM leukemia was 94%; in the test on MOLT-4 leukemia it was 80%.
Regarding `Oc1[nH]c2ccccc2c1Nn1c(N=N/C=c2/ccc3c(c2)C=NN=3)n[nH]c1=S`, the growth in the test with HCT-15 colon was 115%; in the test with HT29 colon it was 19.4%; in the test on SNB-75 CNS, 66.7%; with SNB-19 CNS it was 98.9%; in the test on U251 CNS, 111%; in the test on PC-3 prostate it was 97.4%. Further, the growth in the test on SK-MEL-5 melanoma was 92%; in the test on UACC-62 melanoma, 98.9%; in the test on LOX IMVI melanoma, 97.6%; in the test on SK-MEL-28 melanoma, 115%; in the test on SK-MEL-2 melanoma, 104%; in the test on EKVX NSCLC, 64.2%. The growth in the test on SN12C renal was 93.9%; in the test with UO-31 renal, 74.8%; with TK-10 renal, 165%; in the test with ACHN renal, 96.8%; in the test on CAKI-1 renal it was 82.8%; with A498 renal it was 82.9%. In addition, in the test with MOLT-4 leukemia, the growth was 103%.
As to `COc1ccc(-c2nc3cccc(O)c3c(=O)n2Cc2ccccc2)cc1COc1ccc(NC(C)=O)cc1`, the growth in the test with HCT-15 colon is 12.5% [3 µM]; with HT29 colon it was 55.9% [3 µM]; in the test on SNB-75 CNS it was 44.8% [3 µM]; with SNB-19 CNS, 42% [3 µM]; with U251 CNS, 30% [3 µM]; in the test with PC-3 prostate, 36.5% [3 µM]. Also, the growth is 29.4% [3 µM] in the test on SK-MEL-5 melanoma; 37.3% [3 µM] in the test with UACC-62 melanoma; 2.67% [3 µM] (active) in the test with LOX IMVI melanoma; 55.4% [3 µM] with SK-MEL-28 melanoma; 86.8% [3 µM] in the test with SK-MEL-2 melanoma; 79.5% [3 µM] in the test with EKVX NSCLC. The growth with SN12C renal is 62.3% [3 µM]; with UO-31 renal, 74.2% [3 µM]; in the test with TK-10 renal, 69.4% [3 µM]; in the test on ACHN renal, 36.2% [3 µM]; in the test on CAKI-1 renal, 57% [3 µM]; with A498 renal it was 70.5% [3 µM]. Further, the values for the growth with CCRF-CEM leukemia and in the test on MOLT-4 leukemia were 41.6% [3 µM] and 15.4% [3 µM], respectively.
Turning to `COc1ccc(/C(N)=N/C(N)=N/c2nc3ccccc3s2)cc1`, the growth in the test on HCT-15 colon was 62.6%; in the test with HT29 colon, 104%; in the test on SNB-75 CNS it was 23.5%; in the test with SNB-19 CNS it was 86.2%; in the test on U251 CNS, 68%; with PC-3 prostate, 62%. The growth with SK-MEL-5 melanoma was 72%; in the test with UACC-62 melanoma, 59.6%; with LOX IMVI melanoma, 22.8%; with SK-MEL-28 melanoma, 79.6%; in the test on SK-MEL-2 melanoma it was 66.7%; with EKVX NSCLC, 61%. The growth in the test with SN12C renal is 79%; with UO-31 renal, 57.4%; with TK-10 renal, 117%; in the test on ACHN renal, 80.8%; in the test on CAKI-1 renal, 40%; in the test on A498 renal it was 64.9%. The growth in the test on MOLT-4 leukemia is 74.6%.
Turning to `O=C(CSc1nc2ccccc2c(=O)n1-c1ccc(Cl)cc1)N/N=C/c1ccc(N2CCCCC2)cc1`, the growth in the test on HCT-15 colon was 67.8%; in the test on HT29 colon it was 60.9%; with SNB-75 CNS, 79.9%; in the test on SNB-19 CNS it was 43.2%; in the test on U251 CNS it was 50.6%; in the test on PC-3 prostate, 78.6%. Further, the growth in the test with SK-MEL-5 melanoma was 97.9%; with UACC-62 melanoma, 73.5%; in the test on LOX IMVI melanoma it was 43.5%; in the test on SK-MEL-28 melanoma, 84.8%; in the test on SK-MEL-2 melanoma, 99.5%; in the test with EKVX NSCLC it was 82.1%. Also, the growth in the test on SN12C renal is 62.4%; in the test on UO-31 renal, 53%; in the test on TK-10 renal, 103%; in the test with ACHN renal it was 17.4%; in the test on A498 renal, 78.5%; in the test with CCRF-CEM leukemia, 87%.
As for `CCC1=Cc2cc(OC)ccc2OC12C=Cc1cc(OC)ccc1O2` (centres undefined), the growth with HCT-15 colon is 14.7%; with HT29 colon, -9.52% (active); in the test on SNB-75 CNS, 24.5%; in the test with SNB-19 CNS, 20.8%; in the test on U251 CNS it was 28.7%; in the test with PC-3 prostate it was 31.6%. In addition, the growth in the test with SK-MEL-5 melanoma is 16.8%; with UACC-62 melanoma, 4.11% (active); with LOX IMVI melanoma, -5.73% (active); in the test with SK-MEL-28 melanoma, 56.6%; in the test on SK-MEL-2 melanoma, 52.5%; with EKVX NSCLC, 46.2%. The growth in the test with SN12C renal is 34.8%; in the test with UO-31 renal, 53%; in the test on TK-10 renal, 100%; in the test on ACHN renal, 45%; in the test on A498 renal, 3.41% (active); with CCRF-CEM leukemia it was 10.9%. For the same molecule, the growth with MOLT-4 leukemia is 11%.

For the origin of these results see PubChem BioAssay (NCI).
